# Residue numbers refer to the chain shown, from its start.
# Tests used:
# Assay in all cases: PBM; 200 nM protein, PBS
# Details in all cases: dsDNA, one strand shown
# HOXA4 [1] = target: HOXA4 (Homo sapiens, UniProt Q00056 201-287, W262R)
# HOXC9 [2] = target: HOXC9 (Homo sapiens, UniProt P31274 178-260, K195R)
# HOXA4 [3] = target: HOXA4 (Homo sapiens, UniProt Q00056 201-287, R217L)
# HOXC9 [4] = target: HOXC9 (Homo sapiens, UniProt P31274 178-260)
# HOXC9 [5] = target: HOXC9 (Homo sapiens, UniProt P31274 178-260, R193K)
# HOXA4 [6] = target: HOXA4 (Homo sapiens, UniProt Q00056 201-287)
# HOXC9 [7] = target: HOXC9 (Homo sapiens, UniProt P31274 178-260, R222W)
# HOXA4 [8] = target: HOXA4 (Homo sapiens, UniProt Q00056 201-287, W262F)
# HOXA2 [9] = target: HOXA2 (Homo sapiens, UniProt O43364 129-215, R185T)
# HOXA2 [10] = target: HOXA2 (Homo sapiens, UniProt O43364 129-215, R185K)
# HOXA2 [11] = target: HOXA2 (Homo sapiens, UniProt O43364 129-215, Y150S)
# HOXA2 [12] = target: HOXA2 (Homo sapiens, UniProt O43364 129-215)
# PRRX1 [13] = target: PRRX1 (Homo sapiens, UniProt P54821 80-166, F113S)
# PRRX1 [14] = target: PRRX1 (Homo sapiens, UniProt P54821 80-166)
# PAX4 [15] = target: T1, PAX4 (Homo sapiens, UniProt O43316 9-242, R200K)
# T1 sequence: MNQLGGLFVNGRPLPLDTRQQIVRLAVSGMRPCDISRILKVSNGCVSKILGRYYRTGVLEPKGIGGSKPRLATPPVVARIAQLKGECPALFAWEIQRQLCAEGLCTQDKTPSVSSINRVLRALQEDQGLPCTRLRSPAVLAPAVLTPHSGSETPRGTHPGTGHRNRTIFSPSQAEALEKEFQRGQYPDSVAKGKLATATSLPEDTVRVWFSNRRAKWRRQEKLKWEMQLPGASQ
# PAX4 [16] = target: T2, PAX4 (Homo sapiens, UniProt O43316 9-242)
# T2 sequence: T1 sequence with K192R
# PAX4 [17] = target: T3, PAX4 (Homo sapiens, UniProt O43316 9-242, R200Q)
# T3 sequence: T1 sequence with K192Q
# PAX4 [18] = target: T4, PAX4 (Homo sapiens, UniProt O43316 9-242, F177V)
# T4 sequence: T1 sequence with F169V, K192R
# PAX4 [19] = target: T5, PAX4 (Homo sapiens, UniProt O43316 9-242, F177Y)
# T5 sequence: T1 sequence with F169Y, K192R
# PAX4 [20] = target: T6, PAX4 (Homo sapiens, UniProt O43316 9-242, R227W)
# T6 sequence: T1 sequence with K192R, R219W
# HOXC10 [21] = target: HOXC10 (Homo sapiens, UniProt Q9NYD6 254-340)
# MSX2 [22] = target: MSX2 (Homo sapiens, UniProt P35548 130-214, R199I)
# HOXC10 [23] = target: HOXC10 (Homo sapiens, UniProt Q9NYD6 254-340, K271E)
# MSX2 [24] = target: MSX2 (Homo sapiens, UniProt P35548 130-214)
# VAX1 [25] = target: VAX1 (Homo sapiens, UniProt Q5SQQ9 86-172)
# MSX2 [26] = target: MSX2 (Homo sapiens, UniProt P35548 130-214, F161Y)
# VAX1 [27] = target: VAX1 (Homo sapiens, UniProt Q5SQQ9 86-172, T142I)
# VAX1 [28] = target: VAX1 (Homo sapiens, UniProt Q5SQQ9 86-172, K157R)
# SIX6 [29] = target: T7, SIX6 (Homo sapiens, UniProt O95475 114-200, L167I)
# T7 sequence: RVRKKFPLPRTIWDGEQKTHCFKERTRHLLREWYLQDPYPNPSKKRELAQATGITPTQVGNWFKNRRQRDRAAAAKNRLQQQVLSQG
# SIX6 [30] = target: T8, SIX6 (Homo sapiens, UniProt O95475 114-200, T139Q)
# T8 sequence: T7 sequence with T26Q, I54L
# HOXB6 [31] = target: HOXB6 (Homo sapiens, UniProt P17509 132-218, K202E)
# ALX1 [32] = target: ALX1 (Homo sapiens, UniProt Q15699 118-204, L144V)
# ALX3 [33] = target: ALX3 (Homo sapiens, UniProt O95076 139-225, N203Q)
# ALX1 [34] = target: ALX1 (Homo sapiens, UniProt Q15699 118-204, L144R)
# ALX3 [35] = target: ALX3 (Homo sapiens, UniProt O95076 139-225)
# ALX3 [36] = target: ALX3 (Homo sapiens, UniProt O95076 139-225, L168Q)
# ALX3 [37] = target: ALX3 (Homo sapiens, UniProt O95076 139-225, L168V)
# ALX1 [38] = target: ALX1 (Homo sapiens, UniProt Q15699 118-204)
# ALX3 [39] = target: ALX3 (Homo sapiens, UniProt O95076 139-225, N203S)
# HOXB6 [40] = target: HOXB6 (Homo sapiens, UniProt P17509 132-218)
# Chain of HOXB6 (Homo sapiens, UniProt P17509 132-218) (P17509 132-218): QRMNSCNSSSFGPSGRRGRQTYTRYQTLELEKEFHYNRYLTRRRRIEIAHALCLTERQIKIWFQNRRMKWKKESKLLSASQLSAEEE
# Chain of HOXA4 (Homo sapiens, UniProt Q00056 201-287, R217L) (Q00056 201-287 R217L): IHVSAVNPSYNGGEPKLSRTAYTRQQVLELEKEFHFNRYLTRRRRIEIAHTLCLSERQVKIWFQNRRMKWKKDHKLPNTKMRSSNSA
# Chain of HOXA4 (Homo sapiens, UniProt Q00056 201-287) (Q00056 201-287): as the sequence (Q00056 201-287 R217L) above, with L17R counted along it
# Chain of HOXC9 (Homo sapiens, UniProt P31274 178-260, K195R) (P31274 178-260 K195R): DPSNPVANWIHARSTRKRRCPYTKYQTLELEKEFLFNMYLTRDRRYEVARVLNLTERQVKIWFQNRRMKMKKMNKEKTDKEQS
# Chain of HOXA4 (Homo sapiens, UniProt Q00056 201-287, W262F) (Q00056 201-287 W262F): as the sequence (Q00056 201-287 R217L) above, with L17R, W62F counted along it
# Chain of HOXC9 (Homo sapiens, UniProt P31274 178-260, R193K) (P31274 178-260 R193K): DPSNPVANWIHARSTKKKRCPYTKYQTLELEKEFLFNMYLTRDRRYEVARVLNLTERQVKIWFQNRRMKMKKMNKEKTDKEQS
# Chain of HOXA4 (Homo sapiens, UniProt Q00056 201-287, W262R) (Q00056 201-287 W262R): as the sequence (Q00056 201-287 R217L) above, with L17R, W62R counted along it
# Chain of HOXC9 (Homo sapiens, UniProt P31274 178-260) (P31274 178-260): as the sequence (P31274 178-260 R193K) above, with K16R counted along it
# Chain of HOXC9 (Homo sapiens, UniProt P31274 178-260, R222W) (P31274 178-260 R222W): as the sequence (P31274 178-260 R193K) above, with K16R, R45W counted along it
# Chain of MSX2 (Homo sapiens, UniProt P35548 130-214) (P35548 130-214): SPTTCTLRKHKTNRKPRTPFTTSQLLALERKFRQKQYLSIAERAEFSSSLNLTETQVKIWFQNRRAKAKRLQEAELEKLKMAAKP
# Chain of ALX3 (Homo sapiens, UniProt O95076 139-225) (O95076 139-225): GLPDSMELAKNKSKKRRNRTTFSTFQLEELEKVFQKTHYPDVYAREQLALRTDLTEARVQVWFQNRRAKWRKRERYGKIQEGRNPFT
# Chain of ALX3 (Homo sapiens, UniProt O95076 139-225, N203Q) (O95076 139-225 N203Q): as the sequence (O95076 139-225) above, with N65Q counted along it
# Chain of PRRX1 (Homo sapiens, UniProt P54821 80-166, F113S) (P54821 80-166 F113S): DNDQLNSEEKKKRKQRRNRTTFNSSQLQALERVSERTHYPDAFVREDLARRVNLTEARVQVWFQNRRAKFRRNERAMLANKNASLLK
# Chain of MSX2 (Homo sapiens, UniProt P35548 130-214, R199I) (P35548 130-214 R199I): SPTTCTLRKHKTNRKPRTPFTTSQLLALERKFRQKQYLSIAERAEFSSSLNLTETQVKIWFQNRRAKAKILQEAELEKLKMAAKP
# Chain of HOXB6 (Homo sapiens, UniProt P17509 132-218, K202E) (P17509 132-218 K202E): as the sequence (P17509 132-218) above, with K71E counted along it
# Chain of ALX1 (Homo sapiens, UniProt Q15699 118-204) (Q15699 118-204): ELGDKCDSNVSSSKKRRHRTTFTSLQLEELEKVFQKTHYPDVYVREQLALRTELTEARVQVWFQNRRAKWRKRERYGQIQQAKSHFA
# Chain of HOXC10 (Homo sapiens, UniProt Q9NYD6 254-340, K271E) (Q9NYD6 254-340 K271E): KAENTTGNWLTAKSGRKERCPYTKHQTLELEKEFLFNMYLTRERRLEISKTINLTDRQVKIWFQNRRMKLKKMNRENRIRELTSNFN
# Chain of HOXA2 (Homo sapiens, UniProt O43364 129-215, R185T) (O43364 129-215 R185T): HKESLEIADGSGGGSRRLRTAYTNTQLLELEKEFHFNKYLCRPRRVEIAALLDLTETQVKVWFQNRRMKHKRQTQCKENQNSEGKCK
# Chain of VAX1 (Homo sapiens, UniProt Q5SQQ9 86-172) (Q5SQQ9 86-172): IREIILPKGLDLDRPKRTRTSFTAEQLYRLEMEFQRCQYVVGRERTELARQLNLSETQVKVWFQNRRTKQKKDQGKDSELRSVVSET
# Chain of ALX3 (Homo sapiens, UniProt O95076 139-225, L168Q) (O95076 139-225 L168Q): as the sequence (O95076 139-225) above, with L30Q counted along it
# Chain of ALX1 (Homo sapiens, UniProt Q15699 118-204, L144R) (Q15699 118-204 L144R): as the sequence (Q15699 118-204) above, with L27R counted along it
# Chain of ALX1 (Homo sapiens, UniProt Q15699 118-204, L144V) (Q15699 118-204 L144V): as the sequence (Q15699 118-204) above, with L27V counted along it
# Chain of VAX1 (Homo sapiens, UniProt Q5SQQ9 86-172, K157R) (Q5SQQ9 86-172 K157R): as the sequence (Q5SQQ9 86-172) above, with K72R counted along it
# Chain of ALX3 (Homo sapiens, UniProt O95076 139-225, L168V) (O95076 139-225 L168V): as the sequence (O95076 139-225) above, with L30V counted along it
# Chain of VAX1 (Homo sapiens, UniProt Q5SQQ9 86-172, T142I) (Q5SQQ9 86-172 T142I): as the sequence (Q5SQQ9 86-172) above, with T57I counted along it
# Chain of HOXA2 (Homo sapiens, UniProt O43364 129-215, Y150S) (O43364 129-215 Y150S): as the sequence (O43364 129-215 R185T) above, with Y22S, T57R counted along it
# Chain of ALX3 (Homo sapiens, UniProt O95076 139-225, N203S) (O95076 139-225 N203S): as the sequence (O95076 139-225) above, with N65S counted along it
# Chain of MSX2 (Homo sapiens, UniProt P35548 130-214, F161Y) (P35548 130-214 F161Y): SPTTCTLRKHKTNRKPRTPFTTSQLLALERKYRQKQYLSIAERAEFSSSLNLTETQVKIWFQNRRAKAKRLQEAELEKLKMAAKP
# Chain of PRRX1 (Homo sapiens, UniProt P54821 80-166) (P54821 80-166): as the sequence (P54821 80-166 F113S) above, with S34F counted along it
# Chain of HOXA2 (Homo sapiens, UniProt O43364 129-215) (O43364 129-215): as the sequence (O43364 129-215 R185T) above, with T57R counted along it
# Chain of HOXC10 (Homo sapiens, UniProt Q9NYD6 254-340) (Q9NYD6 254-340): as the sequence (Q9NYD6 254-340 K271E) above, with E18K counted along it
# Chain of HOXA2 (Homo sapiens, UniProt O43364 129-215, R185K) (O43364 129-215 R185K): as the sequence (O43364 129-215 R185T) above, with T57K counted along it
sequence,measurement,setting,value
GACCCTCC,binding signal,HOXA4 [1],"9.82 upbm affinity estimate (log intensity, higher = more binding, comparable within an allelic series)"
same,binding signal,HOXC9 [2],"9.64 upbm affinity estimate (log intensity, higher = more binding, comparable within an allelic series)"
same,binding signal,HOXA4 [3],"9.94 upbm affinity estimate (log intensity, higher = more binding, comparable within an allelic series)"
same,binding signal,HOXC9 [4],"9.69 upbm affinity estimate (log intensity, higher = more binding, comparable within an allelic series)"
same,binding signal,HOXC9 [5],"9.67 upbm affinity estimate (log intensity, higher = more binding, comparable within an allelic series)"
same,binding signal,HOXA4 [6],"9.94 upbm affinity estimate (log intensity, higher = more binding, comparable within an allelic series)"
same,binding signal,HOXC9 [7],"9.65 upbm affinity estimate (log intensity, higher = more binding, comparable within an allelic series)"
same,binding signal,HOXA4 [8],"9.9 upbm affinity estimate (log intensity, higher = more binding, comparable within an allelic series)"
ATGAATGA,binding signal,HOXA4 [1],"10.2 upbm affinity estimate (log intensity, higher = more binding, comparable within an allelic series)"
same,binding signal,HOXC9 [2],"11.2 upbm affinity estimate (log intensity, higher = more binding, comparable within an allelic series)"
same,binding signal,HOXA2 [9],"9.4 upbm affinity estimate (log intensity, higher = more binding, comparable within an allelic series)"
same,binding signal,HOXA4 [3],"11.1 upbm affinity estimate (log intensity, higher = more binding, comparable within an allelic series)"
same,binding signal,HOXC9 [4],"11 upbm affinity estimate (log intensity, higher = more binding, comparable within an allelic series)"
same,binding signal,HOXC9 [5],"11.2 upbm affinity estimate (log intensity, higher = more binding, comparable within an allelic series)"
same,binding signal,HOXA2 [10],"11.9 upbm affinity estimate (log intensity, higher = more binding, comparable within an allelic series)"
same,binding signal,HOXA4 [6],"11.5 upbm affinity estimate (log intensity, higher = more binding, comparable within an allelic series)"
same,binding signal,HOXA2 [11],"10.9 upbm affinity estimate (log intensity, higher = more binding, comparable within an allelic series)"
same,binding signal,HOXA2 [12],"9.56 upbm affinity estimate (log intensity, higher = more binding, comparable within an allelic series)"
GGGGGAAC,binding signal,HOXA4 [1],"9.66 upbm affinity estimate (log intensity, higher = more binding, comparable within an allelic series)"
same,binding signal,PRRX1 [13],"9.45 upbm affinity estimate (log intensity, higher = more binding, comparable within an allelic series)"
same,binding signal,HOXA4 [3],"9.7 upbm affinity estimate (log intensity, higher = more binding, comparable within an allelic series)"
same,binding signal,HOXA4 [6],"9.72 upbm affinity estimate (log intensity, higher = more binding, comparable within an allelic series)"
same,binding signal,HOXA4 [8],"9.64 upbm affinity estimate (log intensity, higher = more binding, comparable within an allelic series)"
same,binding signal,PRRX1 [14],"9.62 upbm affinity estimate (log intensity, higher = more binding, comparable within an allelic series)"
GCACCACC,binding signal,HOXA4 [1],"9.87 upbm affinity estimate (log intensity, higher = more binding, comparable within an allelic series)"
same,binding signal,PAX4 [15],"9.27 upbm affinity estimate (log intensity, higher = more binding, comparable within an allelic series)"
same,binding signal,PAX4 [16],"9.29 upbm affinity estimate (log intensity, higher = more binding, comparable within an allelic series)"
same,binding signal,HOXA4 [3],"9.72 upbm affinity estimate (log intensity, higher = more binding, comparable within an allelic series)"
same,binding signal,PAX4 [17],"9.35 upbm affinity estimate (log intensity, higher = more binding, comparable within an allelic series)"
same,binding signal,PAX4 [18],"9.29 upbm affinity estimate (log intensity, higher = more binding, comparable within an allelic series)"
same,binding signal,HOXA4 [6],"9.72 upbm affinity estimate (log intensity, higher = more binding, comparable within an allelic series)"
same,binding signal,PAX4 [19],"9.28 upbm affinity estimate (log intensity, higher = more binding, comparable within an allelic series)"
same,binding signal,PAX4 [20],"9.35 upbm affinity estimate (log intensity, higher = more binding, comparable within an allelic series)"
same,binding signal,HOXA4 [8],"9.79 upbm affinity estimate (log intensity, higher = more binding, comparable within an allelic series)"
CGCGCGCG,binding signal,HOXA4 [1],"9.91 upbm affinity estimate (log intensity, higher = more binding, comparable within an allelic series)"
same,binding signal,HOXC10 [21],"10.1 upbm affinity estimate (log intensity, higher = more binding, comparable within an allelic series)"
same,binding signal,HOXA4 [3],"9.88 upbm affinity estimate (log intensity, higher = more binding, comparable within an allelic series)"
same,binding signal,MSX2 [22],"9.61 upbm affinity estimate (log intensity, higher = more binding, comparable within an allelic series)"
same,binding signal,HOXA4 [6],"9.94 upbm affinity estimate (log intensity, higher = more binding, comparable within an allelic series)"
same,binding signal,HOXC10 [23],"10 upbm affinity estimate (log intensity, higher = more binding, comparable within an allelic series)"
same,binding signal,MSX2 [24],"9.53 upbm affinity estimate (log intensity, higher = more binding, comparable within an allelic series)"
same,binding signal,VAX1 [25],"7.34 upbm affinity estimate (log intensity, higher = more binding, comparable within an allelic series)"
same,binding signal,MSX2 [26],"9.52 upbm affinity estimate (log intensity, higher = more binding, comparable within an allelic series)"
same,binding signal,VAX1 [27],"7.38 upbm affinity estimate (log intensity, higher = more binding, comparable within an allelic series)"
same,binding signal,HOXA4 [8],"10.1 upbm affinity estimate (log intensity, higher = more binding, comparable within an allelic series)"
same,binding signal,VAX1 [28],"7.37 upbm affinity estimate (log intensity, higher = more binding, comparable within an allelic series)"
AGTGATCC,binding signal,SIX6 [29],"11.1 upbm affinity estimate (log intensity, higher = more binding, comparable within an allelic series)"
same,binding signal,SIX6 [30],"11.2 upbm affinity estimate (log intensity, higher = more binding, comparable within an allelic series)"
CCGGACGG,binding signal,HOXA4 [1],"9.78 upbm affinity estimate (log intensity, higher = more binding, comparable within an allelic series)"
same,binding signal,HOXC9 [2],"9.56 upbm affinity estimate (log intensity, higher = more binding, comparable within an allelic series)"
same,binding signal,HOXB6 [31],"8.96 upbm affinity estimate (log intensity, higher = more binding, comparable within an allelic series)"
same,binding signal,HOXA4 [3],"9.81 upbm affinity estimate (log intensity, higher = more binding, comparable within an allelic series)"
same,binding signal,HOXC9 [4],"9.65 upbm affinity estimate (log intensity, higher = more binding, comparable within an allelic series)"
same,binding signal,ALX1 [32],"6.5 upbm affinity estimate (log intensity, higher = more binding, comparable within an allelic series)"
same,binding signal,ALX3 [33],"7.77 upbm affinity estimate (log intensity, higher = more binding, comparable within an allelic series)"
same,binding signal,HOXC9 [5],"9.6 upbm affinity estimate (log intensity, higher = more binding, comparable within an allelic series)"
same,binding signal,ALX1 [34],"6.53 upbm affinity estimate (log intensity, higher = more binding, comparable within an allelic series)"
same,binding signal,HOXA4 [6],"9.9 upbm affinity estimate (log intensity, higher = more binding, comparable within an allelic series)"
same,binding signal,ALX3 [35],"7.87 upbm affinity estimate (log intensity, higher = more binding, comparable within an allelic series)"
same,binding signal,ALX3 [36],"7.82 upbm affinity estimate (log intensity, higher = more binding, comparable within an allelic series)"
same,binding signal,HOXC9 [7],"9.76 upbm affinity estimate (log intensity, higher = more binding, comparable within an allelic series)"
same,binding signal,ALX3 [37],"7.73 upbm affinity estimate (log intensity, higher = more binding, comparable within an allelic series)"
same,binding signal,ALX1 [38],"6.67 upbm affinity estimate (log intensity, higher = more binding, comparable within an allelic series)"
same,binding signal,HOXA4 [8],"9.82 upbm affinity estimate (log intensity, higher = more binding, comparable within an allelic series)"
same,binding signal,ALX3 [39],"7.72 upbm affinity estimate (log intensity, higher = more binding, comparable within an allelic series)"
same,binding signal,HOXB6 [40],"9.05 upbm affinity estimate (log intensity, higher = more binding, comparable within an allelic series)"
